{
  "source": "PubChem BioAssay AID651871",
  "about": "(Sanford-Burnham Center for Chemical Genomics, 2012)",
  "test_system": "HL-1",
  "experiment": "protection of cardiomyocytes from stress damage, SAR follow-up, cell-based, panel, H9c2 and HL-1, ATP luminescence, set 2 (AID 651871);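 note: cells exposed to stressor for 2 h before ATP readout; reference of the scale not given here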",
  "settings": "H9c2/HL-1 cardiomyocytes, 2-deoxyglucose stress, with 2-deoxyglucose, run 3, at 19.8 µM (top of the series)",
  "data": [
    {"smiles": "COc1ccc2c(c1OC)C(=O)N1c3ccccc3C(=O)N(Cc3cccc(Cl)c3Cl)C21", "note": "(stereo unspecified)", "values": [
      {"measurement": "activity (protection/inhibition)", "value": 22.5, "unit": "%"}
    ]}
  ]
}
